# Screening results: PubChem, several laboratories
# Compounds with a hit are over-represented: about 3% of the library has one in this group of screens.
# Mtb BioA inh – M. tuberculosis BioA enzyme inhibitors, primary screen, biochemical, plate reader, single point, HTS | actives 0.096% (n = 360,000) | AID 602481, 2012 | inhibition, % at 9.99 µM | purified M. tuberculosis BioA enzyme; in the data active = inhibition above about 40%
# FadD28 FP inh – inhibitors of FadD28 bisubstrate probe binding, primary screen, biochemical, fluorescence polarization, single point; inhibition, % at 12.5 µM; Mycobacterium tuberculosis FadD28 fatty-acid-AMP ligase; actives 0.22% (n = 360,000); in the data active = inhibition above about 8.5%, passing the limit was not always enough
# Rv3671c protease – Rv3671c serine protease inhibitors, primary screen, biochemical, fluorescence polarization, M. tuberculosis H37Rv. inhibition, % at 5.96 µM. P9WHR9. actives 0.048% (n = 320,000); in the data active = inhibition above about 38%;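 also: extracellular domain of Rv3671c used as enzyme; 0% = enzyme with DMSO and 100% = no enzyme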
# Target sequence (P9WHR9 whole entry, looked up, the tested form may be a part): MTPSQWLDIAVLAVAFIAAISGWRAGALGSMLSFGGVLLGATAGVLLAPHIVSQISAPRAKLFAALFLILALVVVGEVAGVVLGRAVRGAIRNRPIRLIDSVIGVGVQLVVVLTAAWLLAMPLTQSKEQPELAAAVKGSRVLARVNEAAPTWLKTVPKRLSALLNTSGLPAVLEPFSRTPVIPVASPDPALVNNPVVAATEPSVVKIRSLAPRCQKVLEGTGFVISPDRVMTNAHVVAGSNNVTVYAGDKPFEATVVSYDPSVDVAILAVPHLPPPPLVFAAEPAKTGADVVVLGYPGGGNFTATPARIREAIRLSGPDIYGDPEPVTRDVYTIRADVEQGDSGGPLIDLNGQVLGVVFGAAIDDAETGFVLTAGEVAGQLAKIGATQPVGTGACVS
# GDH-TPI counter – GDH-TPI coupling enzyme inhibitors, primary screen, artefact control for M. tuberculosis FBA inhibitor project, biochemical, absorbance, full deck. GDH-TPI coupled enzyme counterscreen, NADH absorbance. inhibition, % at 4.8 µM. actives 1.2% (n = 360,000). AID 588335, 2011; in the data active = inhibition above about 30%;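 also: 0% = DMSO wells and 100% = wells lacking the enzyme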
# Mtb FBA inh – Mtb FBA enzyme inhibitors, primary screen, biochemical, fluorescence, strain H37Rv; purified M. tuberculosis FBA, fluorescence read-out; Fructose-bisphosphate aldolase (Mycobacterium tuberculosis (strain ATCC 25618 / H37Rv)), …; inhibition, % at 1 µM; actives 2.3% (n = 360,000); in the data active = inhibition above about 27%;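 also: 0% = vehicle and 100% = reference inhibitor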
# Active calls of the source: *; / = no result shown; + = active, no number.
SMILES,Mtb BioA inh,FadD28 FP inh,Rv3671c protease,GDH-TPI counter,Mtb FBA inh
Cc1cccc(NC(=O)CN2C(=O)N/C(=C\c3cccn3-c3cccc(C(=O)O)c3)C2=O)c1,/,18*,1,11,-5
CC(C)(C)N1C(=O)NC(=O)/C(=C\c2ccc3c(c2)CCN3CCCCl)C1=O,0,-1,0,32*,1
C[C@@H]1CCCCO[C@H](CN(C)C(=O)Nc2ccc(C(F)(F)F)cc2)[C@H](C)CN([C@H](C)CO)C(=O)c2cc(NC(=O)c3ccncc3)ccc2O1,-1,/,/,/,/
Cc1[nH]n(-c2ccc([N+](=O)[O-])cc2)c(=O)c1C=NCCN1CCN(C(=O)c2cccc(F)c2)CC1,4,-1,9,34*,-2
CN(C)/C=C/c1onc(-c2ccccc2Cl)c1C#N,/,5,-9,43*,-2
COC(CSc1nc(N)c2c3c(sc2n1)CN(C)CC3)OC,3,-1,-2,36*,181*
C[C@@H]1CN([C@H](C)CO)C(=O)c2cc(C#CC3CCCC3)cnc2O[C@@H]1CN(C)C(=O)Cc1ccccn1,-1,/,/,/,/
COc1cc(/C=C2/C(=O)NN(c3ccc(C)c(Cl)c3)C2=O)cc([N+](=O)[O-])c1O,1,30*,/,13,-19
COCCCNc1oc(-c2ccccc2F)nc1C#N,-1,-3,3,5,+
C/C=C/c1ccc2c(c1)[C@H]1[C@H](CCN1S(=O)(=O)c1ccc(C)cc1)[C@H](CO)N2,0,/,/,/,/
CO[C@H]1CN(C)C(=O)c2ccc(NC(=O)C3CC3)cc2OC[C@H](C)N(Cc2cc(F)ccc2F)C[C@H]1C,-1,/,/,/,/
Cc1cc(/C=C(/C#N)c2cccc(F)c2)c(C)n1-c1cccnc1,3,0,0,38*,-2
O=C(/C=C/c1ccccc1)NCCc1nc2ccccc2[nH]1,-1,-3,2,3,2
CC1C2=C(CC(C)(C)CC2=O)NC2=C1C(=O)CC(C)(C)C2,4,-1,-7,-3,+
CC1=NN(c2nc(-c3ccc(F)cc3)cs2)C(=O)C1,-3,18*,3,6,-3
C[C@H](CO)N1C[C@H](C)[C@H](CN(C)Cc2cccnc2)Oc2cc(C#CCN(C)C)ccc2S1(=O)=O,3,/,/,/,/
Cc1ccc(/C=N/NC(=O)c2ccoc2C)s1,/,-3,7,10,-4
N#Cc1c(-c2ccco2)cc(-c2cccnc2)nc1N,5,-6,2,20,181*
Cc1ccc(C(=O)N/N=C\C=C\c2ccc(Br)cc2)cn1,/,0,-18,35*,-3
CN1CCN(C(=O)C[C@@H]2CC[C@H]3[C@@H](COC[C@H](O)CN3Cc3cccc(Cl)c3)O2)CC1,0,/,/,/,/
O=C(O)c1ccccc1N/N=C\c1ccnc2ccccc12,/,11*,-10,13,-1
Nc1nccnc1C(=O)OCC(=O)N1CCN(S(=O)(=O)c2ccc(Cl)cc2)CC1,/,-2,6,8,148*
O=C(NCCCN1CCOCC1)c1cc2ccccc2cc1O,/,-2,4,-4,2
O=C(N/N=C/c1c(O)n(-c2ccccc2Cl)c(=O)c2ccccc12)c1cccnc1,/,7,/,10,-9
COc1ccc(C(=O)N/N=C/c2c[nH]c3ccccc23)cc1,0,0,-7,24,-3
SMILES,Mtb BioA inh,FadD28 FP inh,Rv3671c protease,GDH-TPI counter,Mtb FBA inh
Cc1ccc(/C=N/Nc2nncc(-c3ccccc3)n2)o1,/,-2,5,44*,-3
COc1cc(/C=N/NC(=O)c2cc3ccccc3[nH]2)ccc1O,0,-2,-4,41*,-1
CC(C)OC(=O)N(C)C[C@H]1OCc2cnnn2CCCC(=O)N([C@@H](C)CO)C[C@@H]1C,0,/,/,/,/
COc1cccc2[nH]c3ccccc3c(=O)c12,2,-2,-1,1,135*
O=C(NNC(=O)c1ccccc1O)c1cccc(Br)c1,-3,-2,7,31*,-3
Cc1cc(=O)oc2c3c(cc(OCC(=O)NCC4CCC(C(=O)O)CC4)c12)OC(C)(C)CC3 (stereo unspecified),0,-4,0,17,+
CCCNC(=O)[C@@H]1[C@@H](CO)[C@@H]2Cn3c(ccc(-c4cccc(C(=O)N(C)C)c4)c3=O)[C@H]1N2,-4,/,/,/,/
C[C@H](CO)N1C[C@H](C)[C@H](CN(C)S(=O)(=O)c2cccs2)Oc2ccc(NC(=O)Nc3ccc(C(F)(F)F)cc3)cc2C1=O,-1,/,/,/,/
COCC#Cc1cnc2c(c1)C(=O)N([C@@H](C)CO)C[C@H](C)[C@H](CN(C)C(=O)c1ccc(F)cc1)O2,-1,/,/,/,/
CCCNC(=O)[C@H]1[C@H](CO)[C@H]2Cn3c(ccc(C4=CCCC4)c3=O)[C@@H]1N2,1,/,/,/,/
CCOC(=O)c1sc(=S)n(C)c1NC(=O)c1ccccc1,7,-3,-4,36*,-2
Cn1cnc(S(=O)(=O)N2CC[C@@H]3[C@H]2c2cc(-c4ccccc4F)ccc2N[C@@H]3CO)c1,2,/,/,/,/
COc1cccc2[nH]c3c(=O)n(CCCN4CCOCC4)cnc3c12,1,1,-1,22,147*
O=C(O)C1CCc2sc3[nH]c(=S)n(-c4ccccc4)c(=O)c3c21 (stereo unspecified),-1,0,1,34*,4
CN1CCN(C(=S)c2ccc(-c3cccc([N+](=O)[O-])c3)o2)CC1,/,-1,6,14,-3
COc1ccc(OC)c(/C=N/NC(=O)C(=O)N/N=C/c2cc(OC)ccc2OC)c1,-3,-1,5,13,2
C[C@@H]1CN([C@@H](C)CO)C(=O)Cc2cc(NS(=O)(=O)c3cccs3)ccc2O[C@@H]1CN(C)Cc1ccncc1,-1,/,/,/,/
CCCC#Cc1cnc2c(c1)C(=O)N([C@@H](C)CO)C[C@@H](C)[C@@H](CN(C)C(=O)Nc1ccccc1OC)O2,-3,/,/,/,/
Cc1c(CC(=O)N2CCC(C(=O)O)CC2)c(=O)oc2cc3c(cc12)CCC1(CCCCC1)O3,1,-2,-3,41*,+
C[C@@H]1CN([C@H](C)CO)C(=O)c2cccc(NS(=O)(=O)c3cccs3)c2O[C@@H]1CN(C)Cc1ccc(-c2ccccc2)cc1,-5,/,/,/,/
COc1cccc(-c2ccc([C@@H]3[C@@H](C#N)N(C(=O)c4ccccn4)[C@@H]3CO)cc2)c1,0,/,/,/,/
COc1ccc(CC(=O)Nc2nnc(SCc3ccccc3)s2)cc1S(=O)(=O)N1CCOCC1,-2,13*,-14,6,0
O=S1(=O)CCN2C=Nc3sc4c(c3C2=N1)CCCC4,-1,-1,9,4,-3
CC(C)NC(=O)N(C)C[C@H]1OCc2cn(nn2)CCCC(=O)N([C@@H](C)CO)C[C@@H]1C,-1,/,/,/,/
COc1ccc(/C=C/C(=O)NC(=S)NNC(=O)c2ccco2)cc1,-1,2,-6,41*,12
